Read-out in experiment [1]: Matrix Metallopeptidase 9 (MMP9), MMP9 (gene 4318)
Put plainly: BSK_BE3C_MMP9: BioMAP Diversity Plus: BE3C Assay for Matrix Metallopeptidase 9 (MMP9) Biomarker Activity (AID 2284283). The settings on record: primary human bronchial epithelial cells. Put shortly: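 Human primary bronchial epithelial cells exposed 24 h to compound. MMP9 quantified by ELISA. SRB total-protein staining of parallel cultures assesses cytotoxicity. Positive-direction fit relative to DMSO.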

Read-out in experiment [2]: Plasminogen activator inhibitor-1 (PAI1), SERPINE1 (gene 5054)
Nature of the experiment: BSK_CASM3C_PAI1: BioMAP Diversity Plus: CASM3C Assay for Plasminogen activator inhibitor-1 (PAI1) Biomarker Activity (AID 2284284).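 Also: PAI-1 protein level measured by ELISA 24 h after dosing.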 The settings on record: primary human coronary artery smooth muscle cells.

Read-out in experiment [3]: Monocyte Chemoattractant Protein-1 (MCP1), CCL2 (gene 6347)
Nature of the experiment: BSK_hDFCGF_MCP1: BioMAP Diversity Plus: hDFCGF Assay for Monocyte Chemoattractant Protein-1 (MCP1) Biomarker Activity (AID 2284285). The settings on record: primary human foreskin fibroblasts. The method, boiled down:
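Human foreskin fibroblasts (hDFCGF system) were exposed to compound and secreted MCP-1 was measured by ELISA after 24 hours. Activity was fitted relative to DMSO. Cytotoxicity was checked by SRB total-protein staining in parallel cultures.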

Read-out in experiment [4]: Intercellular Adhesion Molecule 1 (ICAM1), ICAM1 (gene 3383)
Put plainly: BSK_hDFCGF_ICAM1: BioMAP Diversity Plus: hDFCGF Assay for Intercellular Adhesion Molecule 1 (ICAM1) Biomarker Activity (AID 2284287). The settings on record: primary human foreskin fibroblasts. Put shortly:
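Primary human foreskin fibroblasts (hDFCGF system) dosed with chemical; ICAM-1 quantified by ELISA at 24 h relative to DMSO. Parallel SRB total-protein staining to assess overt cytotoxicity.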

Read-out in experiment [5]: TIMP metallopeptidase inhibitor 2 (TIMP2), TIMP2 (gene 7077)
Nature of the experiment: BSK_hDFCGF_TIMP2: BioMAP Diversity Plus: hDFCGF Assay for TIMP metallopeptidase inhibitor 2 (TIMP2) Biomarker Activity (AID 2284289). The settings on record: primary human foreskin fibroblasts. The method, boiled down: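 Primary human foreskin fibroblasts in the hDFCGF system, dosed for 24 h; TIMP-2 level measured by ELISA, fitted in the positive direction against DMSO; cytotoxicity checked in parallel by sulforhodamine B total protein staining.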

Read-out in experiment [6]: Thrombomodulin, THBD (gene 7056)
Put plainly: BSK_LPS_Thrombomodulin: BioMAP Diversity Plus: LPS Assay for Thrombomodulin Biomarker Activity (AID 2284296). The settings on record: primary human HUVEC with PBMC. Put shortly:
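Human umbilical vein endothelial cells co-cultured with PBMC and stimulated with LPS; cell-surface thrombomodulin measured by ELISA 24 hours after compound. Gain or loss versus DMSO; cytotoxicity checked by SRB staining in parallel cultures.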

Read-out in the next experiment: CD40, CD40 (gene 958)
Nature of the experiment: BSK_IMphg_CD40: BioMAP Diversity Plus: IMphg Assay for CD40 Biomarker Activity (AID 2284288). The conditions noted are these: primary human endothelial cells with macrophages. Put shortly:
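Venular endothelial cells co-cultured with macrophages (human primary), CD40 measured by ELISA 24 h after dosing. Positive-direction fit vs DMSO baseline; cytotoxicity tracked by SRB total-protein staining in parallel cultures.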

Read-out in experiment [7]: Interleukin-1 alpha (IL1a), IL1A (gene 3552)
Put plainly: BSK_IMphg_IL1a: BioMAP Diversity Plus: IMphg Assay for Interleukin-1 alpha (IL1a) Biomarker Activity (AID 2284290). The conditions noted are these: primary human endothelial cells with macrophages. Put shortly: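 Human venular endothelial cells co-cultured with macrophages, IMphg system. IL-1α is measured by ELISA 24 h after dosing and fitted in the positive direction against DMSO. Cytotoxicity is assessed by SRB staining of parallel cultures.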

Read-out in experiment [8]: E-selectin (Homo sapiens) (UniProt P16581)
Put plainly: BSK_IMphg_ESelectin: BioMAP Diversity Plus: IMphg Assay for Eselectin Biomarker Activity (AID 2284291). The settings on record: primary human endothelial cells with macrophages. Put shortly:
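Human venular endothelial cell–macrophage co-culture, E-selectin measured by ELISA 24 h after chemical dosing. Signal fitted in the positive direction against DMSO as negative control and baseline.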

A short description of experiment [9]: BSK_IMphg_SRB: Viability Assessment in the BioMAP Diversity Plus: IMphg Assay (AID 2284292).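 Also: measured one day after compound addition.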 The conditions noted are these: primary human endothelial cells with macrophages. Put shortly: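 Human venular endothelial cells with macrophages, 24 h after chemical dosing; total protein by 0.1% SRB staining after 10% TCA fixation, read at 560 nm. Positive-direction fitting versus DMSO baseline.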

Read-out in experiment [10]: Macrophage colony-stimulating factor (MCSF), CSF1 (gene 1435)
Put plainly: BSK_IMphg_MCSF: BioMAP Diversity Plus: IMphg Assay for Macrophage colony-stimulating factor (MCSF) Biomarker Activity (AID 2284293). The settings on record: primary human endothelial cells with macrophages. The method, boiled down: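 Co-culture of human venular endothelial cells and macrophages, 24 hours of chemical exposure. M-CSF quantified by ELISA, with parallel SRB total-protein staining for cytotoxicity; activity fitted relative to DMSO.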

Experiment [11] is described as follows: BSK_IMphg_SRB.Mphg: Macrophage Viability Assessment in the BioMAP Diversity Plus: IMphg Assay (AID 2284295). The conditions noted are these: primary human endothelial cells with macrophages. Put shortly: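 Venular endothelial cells co-cultured with macrophages, read 24 h after dosing. Total protein measured by 0.1% SRB staining after 10% TCA fixation, absorbance at 560 nm. Fitted in positive direction against DMSO baseline.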

Read-out in experiment [12]: Interleukin-10 (IL10), IL10 (gene 3586)
Put plainly: BSK_IMphg_IL10: BioMAP Diversity Plus: IMphg Assay for Interleukin-10 (IL10) Biomarker Activity (AID 2284294). The settings on record: primary human endothelial cells with macrophages. The method, boiled down:
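Human venular endothelial cells cocultured with macrophages, dosed 24 h; IL-10 measured by ELISA, activity relative to DMSO. Cytotoxicity assessed in parallel cultures by sulforhodamine B total-protein staining.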

SMILES strings stand for the structures. “And” between values parts separate entries of the source, which are not always exact repeats. Equal entries are not always repeated. A structure can be active in one record and inactive in another. The source made the active and inactive calls. The calls were made as follows: active = hit-call score of the fitted dose curve at least 0.9, where 1 is the maximum; inactive = score below 0.9.

Chain of E-selectin (Homo sapiens) (P16581 whole entry, looked up): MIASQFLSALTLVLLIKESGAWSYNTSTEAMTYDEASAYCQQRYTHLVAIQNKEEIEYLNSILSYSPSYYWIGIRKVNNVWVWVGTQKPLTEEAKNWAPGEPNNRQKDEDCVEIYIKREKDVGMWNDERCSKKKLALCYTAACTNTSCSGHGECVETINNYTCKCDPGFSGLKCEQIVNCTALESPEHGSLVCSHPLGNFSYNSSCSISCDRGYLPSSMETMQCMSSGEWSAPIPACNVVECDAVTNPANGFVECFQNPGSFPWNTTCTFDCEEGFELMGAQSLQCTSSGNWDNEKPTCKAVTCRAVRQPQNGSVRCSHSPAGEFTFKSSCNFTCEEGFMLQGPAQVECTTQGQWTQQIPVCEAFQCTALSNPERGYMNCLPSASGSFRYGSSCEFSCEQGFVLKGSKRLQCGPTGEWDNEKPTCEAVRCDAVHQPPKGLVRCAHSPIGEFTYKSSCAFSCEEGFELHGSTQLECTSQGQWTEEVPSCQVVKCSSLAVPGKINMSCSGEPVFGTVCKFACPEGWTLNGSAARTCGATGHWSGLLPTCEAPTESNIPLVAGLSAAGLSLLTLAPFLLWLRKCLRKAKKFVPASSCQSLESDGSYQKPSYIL

For the molecule `CCCCCCOC(=O)c1ccccc1O`, the result in experiment [1], in experiment [2] and in [6] was inactive. In addition, the AC50 (commonly the concentration giving half of the maximal activity seen) was 18.2 µM (active) and 22.9 µM (active) in experiment [3]; 37.9 µM (active) and 29.9 µM (active) in [4]; 31.2 µM (active) and 20.2 µM (active) in [5].

Turning to `O=C(CC(=O)C(F)(F)C(F)(F)F)C(F)(F)F`, the outcome in [1] was “inactive”; in [2] it was “inactive”; in experiment [3] it was “inactive”; with CD40, CD40 (gene 958), “inactive”; in [5], “inactive”; in experiment [7] it was “inactive”. Besides, the outcome in experiment [8], in experiment [9], in [10], in [11] and in [6] was inactive.

On to `O=C(O)C(F)(OC(F)(F)C(F)(OC(F)(F)C(F)(OC(F)(F)C(F)(F)C(F)(F)F)C(F)(F)F)C(F)(F)F)C(F)(F)F` (centres undefined), for which the outcome is “inactive” in experiment [1]; “inactive” in [2]; “inactive” in [3]; “inactive” in the experiment with CD40, CD40 (gene 958); “inactive” in [5]; “inactive” in [7]. Moreover, the result in [8], in experiment [9], in experiment [10], in experiment [11] and in experiment [6] was inactive.

Turning to `Cc1ccc(S(=O)(=O)OCC(F)(F)C(F)(F)C(F)(F)C(F)(F)C(F)(F)C(F)F)cc1`, the outcome is “inactive” in experiment [1]; “inactive” in experiment [2]; “inactive” with CD40, CD40 (gene 958); “inactive” in experiment [5]; “inactive” in experiment [7]; “inactive” in experiment [8]. The outcome in experiment [9], in experiment [10], in experiment [12], in experiment [11] and in experiment [6] was inactive. Moreover, the AC50 in experiment [3] was 6.75 µM (active) and 3.49 µM (active).

With `O=C(O)C(F)(F)C(F)(F)C(F)F`, the outcome was “inactive” in [1]; “inactive” in [2]; “inactive” in [3]; “inactive” in [4]; “inactive” with CD40, CD40 (gene 958); “inactive” in [5]. The outcome in [7], in experiment [8], in experiment [9], in experiment [10], in experiment [11] and in experiment [6] was inactive.

`O=S(=O)(OCC(F)F)C(F)(F)F`: the outcome is “inactive” in experiment [1]; “inactive” in experiment [2]; “inactive” in experiment [3]; “inactive” in the experiment with CD40, CD40 (gene 958); “inactive” in [5]; “inactive” in experiment [7]. Besides, the result in experiment [8], in experiment [9], in experiment [10], in experiment [12], in [11] and in [6] was inactive. The AC50 in experiment [11] was 221 nM (active).

On to `O=C(O)C(F)(F)C(F)(F)C(F)(F)C(F)(F)C(F)(F)C(F)(F)C(F)(F)C(F)(F)C(F)(F)C(F)(F)C(F)(F)C(F)(F)F`, for which the result in experiment [1], in [2], in experiment [3], in experiment [5], in experiment [7] and in experiment [8] was inactive. Further, the result in [9], in [10], in [12], in experiment [11] and in experiment [6] was inactive. Besides, the AC50 with CD40, CD40 (gene 958) is 13.3 µM (active) and 16.4 µM (active).

Take `OCC(F)(F)C(F)(F)C(F)(F)C(F)F`: the outcome in experiment [1] was “inactive”; in experiment [2] it was “inactive”; in [3] it was “inactive”; in [4] it was “inactive”; with CD40, CD40 (gene 958) it was “inactive”; in [5], “inactive”. Further, the outcome in [7], in experiment [8], in experiment [9], in experiment [10], in experiment [11] and in [6] was inactive.

(Values after PubChem BioAssay (EPA / NIEHS).)
